Test results taken from PubChem BioAssay AID2284324 (EPA ToxCast).
Records with an inconclusive call do not appear. Active and inactive are the calls of the source. How the source made its calls: active means hit-call score of the fitted dose curve at least 0.9, where 1 is the maximum; inconclusive means response in the unintended direction; inactive means score below 0.9.

These molecules were tested on Japanese medaka Glucocorticoid Receptor (GR), gene 101170451 (assay: ATG_jmGR_EcoTox2: Attagene TRANS-FACTORIAL EcoTox-2 HepG2 Assay for Japanese medaka Glucocorticoid Receptor (GR)).
Description: ATG_EcoTox2 is a cell-based, multiplexed assay created by modifying the existing Attagene TRANS-FACTORIAL system to include a panel of nuclear receptors from some or all the following species: human (Homo sapiens), african clawed frog (Xenopus laevis), rainbow trout (Oncorhynchus mykiss), japanese medaka (Oryzias latipes), and zebrafish (Danio rerio). The ECOTOX2-FACTORIAL format uses HepG2, a human liver cell line, with measurements taken at 24 hours after chemical dosing in a 24-well plate. ATG_jmGR_EcoTox2 is one of 29 assay components calculated in the ATG_EcoTox2 assay. It is designed to make measurements of mRNA induction, a form of inducible reporter, as detected with fluorescence intensity signals by Reverse transcription polymerase chain reaction (RT-PCR) and Capillary electrophoresis technology.The assay endpoint ATG_jmGR_EcoTox2 was analyzed in the positive analysis fitting direction relative to DMSO as the negative control and baseline of activity. Using a type of inducible reporter, measures of mRNA for gain-of-signal activity can be used to understand the reporter gene at the transcription factor-level as they relate to the gene for glucocorticoid receptor. Furthermore, this assay endpoint can be referred to as a primary readout, because this assay has produced multiple assay endpoints where this one serves a reporter gene function. To generalize the intended target to other relatable targets, this assay endpoint is annotated to the nuclear receptor intended target family, where the subfamily is steroidal.
Human liver HepG2 cells are transiently transfected with multiple reporter transcription units (MRTUs) in 6-well plates using FuGene 6 reagent (Roche; 3 ml FuGene/1 mg DNA). The MRTU constructs are regulated by a cis-regulating element (promoter). Each RTU expresses a GAL4-UAS that regulates the transcription of a nearby target reporter gene sequence. A major difference between the CIS and TRANS system is that in CIS activities of endogenous TFs are measured, whereas the TRANS assay evaluates changes in activities of exogenous, chimeric NR-Gal4 proteins. […] At the end of 24 hour incubation, total RNA was isolated using TriZol reagent (Invitrogen). The isolated RNA is then reverse-transcribed using oligo(dT) primer and Mo-MLV reverse transcriptase (Invitrogen) with DNAse I (Ambion) treatment for 30 min. The one-tenth of the produced cDNA was amplified by PCR using Taq DNA polymerase (Invitrogen) and two reporter sequence-specific primers. The PCR products were fluorescently labeled by primer extension with 6-arboxyfluorescein (6-FAM) 5'-labeled reporter sequence-specific primer (2 min at 95 C, 20 s at 68 C and 10 min at 72 C) and these products were digested with 5U of HpaI (New England Biolabs) for 2h at 37 C. The fragments were purified using Qiaquick PCR columns (Qiagen), analyzed on an ABI 3130xL genetic analyzer (Applied Biosystems) with peak positions identified by using a set of X-rhodamine (ROX)-labeled MapMarker1000 molecular weight standards (BioVentures). The raw capillary electrophoresis data was processed using Attagraph software (Attagene).
For `CC(C)(Oc1ccc(C2CC2(Cl)Cl)cc1)C(=O)O` (stereo not drawn), the outcome was “inactive”.
With `CC(C)OC(=O)C(C)(C)Oc1ccc(C(=O)c2ccc(Cl)cc2)cc1` the outcome was “inactive”.
In the case of `CC(C)(Oc1ccc(CCNC(=O)c2ccc(Cl)cc2)cc1)C(=O)O`, the outcome is reported as “inactive”.
For `Cc1cccc(Nc2cc(Cl)nc(SCC(=O)O)n2)c1C`, the outcome was “inactive”.
For `C[C@@H]1C[C@H]2[C@@H]3CCC4=CC(=O)C=C[C@]4(C)[C@@]3(F)[C@@H](O)C[C@]2(C)[C@@]1(O)C(=O)COP(=O)(O)O`, the AC50 was 14.8 nM (active).
For `C[C@]12C=CC(=O)C=C1CC[C@@H]1[C@@H]2C(=O)C[C@@]2(C)[C@H]1CC[C@]2(O)C(=O)CO`, the outcome was “inactive”.
For `CC(C)(Oc1ccc(Cl)cc1)C(=O)O`, the outcome was “inactive”.
For `Cc1ccc(C)c(OCCCC(C)(C)C(=O)O)c1`, the outcome was “inactive”.
